As usually defined, the AC50 is the concentration giving half of the maximal activity seen.

Results filed as inconclusive are left out. Active and inactive are the calls of the source. The calls were made as follows: active = hit-call score of the fitted dose curve at least 0.9, where 1 is the maximum; inconclusive = response in the unintended direction; inactive = score below 0.9.

A short description of the assay: ACEA_ER_AUC_viability: ACEA Biosciences xCELLigence Real-Time Cell Analysis on Estrogen Receptor Agonism for Viability (AID 2283782).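 Also: hit means loss of impedance signal meaning reduced cell growth or viability.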 The procedure, abridged: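 Read-out: real-time electrical impedance (RT-CES) area under curve, loss of signal taken as reduced viability, normalized to DMSO baseline. T-47D cells, charcoal-stripped serum medium, compounds up to 100 uM final, continuous exposure, 80 h.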
Consider `CCCCC(CC)COP(=O)(O)OCC(CC)CCCC` (configuration not stated), for which the AC50 was 79.2 µM (active). Take `CC(C)(C)C(=O)CC(=O)C(F)(F)C(F)(F)C(F)(F)F`: the compound was classed as inactive. With `O[Si](c1ccccc1)(c1ccccc1)c1ccccc1`, the concentration at half-maximal activity (AC50) is 196 µM (active). On the same count and under the same terms, then `CCCCCCCCCCCCCCCC[N+](C)(C)Cc1ccccc1`, with 3.4 µM (active).

On to `FC(F)(F)C(F)(F)C(F)(F)C(F)(F)C(F)(F)CCI`, for which the outcome was inactive. Still for that read-out and setting: for `Cc1ccc(S(=O)(=O)NCl)cc1` the value was “inactive”. Same read-out and setting: then `OCC(F)(F)C(F)(F)C(F)(F)C(F)(F)C(F)(F)C(F)F`, with “inactive”. For `N=C(N)C(F)(F)C(F)(F)C(F)(F)C(F)(F)C(F)(F)C(F)(F)C(F)(F)F`, the AC50 is 75 µM (active). For the compound `O=C(O)C(F)(F)C(F)(F)F`, the outcome was inactive. Still for that read-out and setting: then `O=C(O)C(F)(F)C(F)(F)C(F)(F)F`, with “inactive”. The same measure, in the same setting: then `Nc1ccc([N+](=O)[O-])cc1O`, with “inactive”. For `[Co]`, the result was inactive. Still for that read-out and setting: then `FC(F)(F)C(F)(F)C(F)(F)CI`, with “inactive”.

With `COC(=O)C1CCC(C(=O)OC)CC1` (configuration not stated), the compound was called inactive.

Regarding `O=C(O)C(F)(F)C(F)(F)C(F)F`, the outcome was inactive.

Consider `CC(C)=CCCC(C)CCOC(=O)C(C)C` (configuration not stated), for which the half-maximal activity concentration (AC50) was 50 µM (active). On to `CC(Cc1ccc(O)c(O)c1)C(C)Cc1ccc(O)c(O)c1` (configuration not stated), for which the AC50 was 27.6 µM (active). Turning to `OCC(F)(F)C(F)(F)C(F)(F)C(F)F`, the result was inactive. On the same count and under the same terms, then `C=C(C)C(=O)OCC(F)(F)C(F)(F)C(F)(F)F`, with “inactive”; and `FC(F)(F)C(F)(F)C(F)(F)C(F)(F)C(F)(F)C(F)(F)C(F)(F)I`, with “inactive”; and `OC[C@@H](O)[C@@H](O)[C@H](O)[C@@H](O)CO`, with “inactive”. The same measure, in the same setting: for `FC(F)(F)C(F)(F)C(F)(F)C(F)(F)C(F)(F)C(F)(F)CCS` the value was “inactive”.

The record behind these values is PubChem BioAssay (EPA / NIEHS).
